Laboratory results as given in the supplement of paper PMC10849652.
About 8,800 targets were measured; listed, in parts, are those with a hit and a random draw of the rest. About 0.5% of all pairs of compound and target were hits. Values without a mark were called inactive.

Legend:
Test in all cases: log2 fold change, soluble protein after heating vs DMSO (PISA); higher = thermal stabilisation; K562 lysate, 10 uM; active = over 0.2 and 3.5 SD of the protein, either way, in both replicates (recomputed)
[1] = compound: C1=CC=C(C=C1)[C@H](COC2=CC3=C(C=C2)NC(=O)N3)NC(=O)C4=CC=CN(C4=O)CC5=CC(=C(C=C5)F)F
Outline: (§1)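 Values give the log-two fold change in thermal stability against solvent controls, from duplicates. Crude K562 extract at 1 mg/mL protein, made by dounce homogenisation in PBS pH 7.4 with 1 mM MgCl2, was treated with 10 μM compound for 30 min. After 3 min heating across 48°C-58°C, aliquots were pooled, adjusted to 0.5% NP-40 at 4°C and centrifuged at 21,000xg for 90 min. The supernatant was measured by TMTpro 16plex LC-MS/MS with channel sums equalised.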

[2] = compound: CC1=C(SC2=C1C(=N[C@H](C3=NN=C(N32)C)CC(=O)N)C4=CC=C(C=C4)Cl)C
Outline: as §1

[3] = compound: CC1=C2C(=CC=C1)N=C(N(C2=O)C3=CC=CC=C3C)CN4C=NC5=C(N=CN=C54)N
Outline: as §1

[4] = compound: Cc1sc2c(c1C)C(c1ccc(Cl)cc1)=N[C@@H](CC(=O)OC(C)(C)C)c1nnc(C)n1-2
Outline: as §1

[5] = compound: c1ccc([C@@H]2C[C@H]2NC2CCNCC2)cc1
Outline: as §1

Sequence of UniProt Q96EK7 (Q96EK7 whole entry, looked up): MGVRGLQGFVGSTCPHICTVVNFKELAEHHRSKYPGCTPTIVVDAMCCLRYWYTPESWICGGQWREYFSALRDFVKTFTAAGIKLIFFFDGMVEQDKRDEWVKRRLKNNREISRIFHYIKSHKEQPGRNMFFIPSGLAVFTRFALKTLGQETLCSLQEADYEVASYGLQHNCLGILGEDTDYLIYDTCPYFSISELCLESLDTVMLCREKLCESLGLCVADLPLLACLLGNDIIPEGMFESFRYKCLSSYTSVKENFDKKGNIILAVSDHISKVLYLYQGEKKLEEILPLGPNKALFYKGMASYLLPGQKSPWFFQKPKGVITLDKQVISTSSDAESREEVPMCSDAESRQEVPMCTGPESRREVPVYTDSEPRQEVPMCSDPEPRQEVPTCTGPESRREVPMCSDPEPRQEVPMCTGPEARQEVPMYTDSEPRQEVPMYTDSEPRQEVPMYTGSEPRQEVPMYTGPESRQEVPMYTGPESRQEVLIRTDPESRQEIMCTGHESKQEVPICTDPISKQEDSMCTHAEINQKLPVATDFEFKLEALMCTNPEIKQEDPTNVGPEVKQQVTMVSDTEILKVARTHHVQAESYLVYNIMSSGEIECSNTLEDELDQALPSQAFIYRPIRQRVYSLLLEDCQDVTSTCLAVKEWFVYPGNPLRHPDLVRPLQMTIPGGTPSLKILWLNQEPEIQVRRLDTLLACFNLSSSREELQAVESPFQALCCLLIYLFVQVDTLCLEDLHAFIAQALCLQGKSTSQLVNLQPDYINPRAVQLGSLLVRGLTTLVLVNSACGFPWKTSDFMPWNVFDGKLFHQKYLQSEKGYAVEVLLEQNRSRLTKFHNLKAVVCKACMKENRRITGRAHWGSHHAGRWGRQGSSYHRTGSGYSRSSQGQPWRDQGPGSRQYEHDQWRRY
Sequence of UniProt O14526 (O14526 whole entry, looked up): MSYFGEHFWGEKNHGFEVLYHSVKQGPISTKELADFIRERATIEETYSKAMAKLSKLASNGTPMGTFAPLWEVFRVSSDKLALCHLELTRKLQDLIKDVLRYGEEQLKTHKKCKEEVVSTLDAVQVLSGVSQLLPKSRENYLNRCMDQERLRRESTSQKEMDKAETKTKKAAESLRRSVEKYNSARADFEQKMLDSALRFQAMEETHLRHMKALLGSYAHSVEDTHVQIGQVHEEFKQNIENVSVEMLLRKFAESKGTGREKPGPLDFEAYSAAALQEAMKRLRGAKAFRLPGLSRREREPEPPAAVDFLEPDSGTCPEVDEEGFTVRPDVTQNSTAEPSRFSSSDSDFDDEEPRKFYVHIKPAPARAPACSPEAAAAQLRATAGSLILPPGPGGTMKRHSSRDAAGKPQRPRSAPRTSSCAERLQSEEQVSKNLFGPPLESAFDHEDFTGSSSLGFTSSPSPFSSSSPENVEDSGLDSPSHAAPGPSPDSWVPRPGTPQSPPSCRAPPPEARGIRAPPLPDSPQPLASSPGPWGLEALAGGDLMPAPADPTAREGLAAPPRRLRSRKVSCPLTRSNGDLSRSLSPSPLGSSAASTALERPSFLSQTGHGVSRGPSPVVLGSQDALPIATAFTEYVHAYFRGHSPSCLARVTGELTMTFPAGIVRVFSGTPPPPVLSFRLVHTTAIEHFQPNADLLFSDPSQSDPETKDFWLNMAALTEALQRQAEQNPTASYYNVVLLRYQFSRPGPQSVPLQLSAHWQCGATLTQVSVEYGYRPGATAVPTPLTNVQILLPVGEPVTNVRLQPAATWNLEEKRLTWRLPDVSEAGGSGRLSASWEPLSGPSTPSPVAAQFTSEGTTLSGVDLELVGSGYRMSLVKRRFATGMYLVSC
Sequence of UniProt P06241 (P06241 whole entry, looked up): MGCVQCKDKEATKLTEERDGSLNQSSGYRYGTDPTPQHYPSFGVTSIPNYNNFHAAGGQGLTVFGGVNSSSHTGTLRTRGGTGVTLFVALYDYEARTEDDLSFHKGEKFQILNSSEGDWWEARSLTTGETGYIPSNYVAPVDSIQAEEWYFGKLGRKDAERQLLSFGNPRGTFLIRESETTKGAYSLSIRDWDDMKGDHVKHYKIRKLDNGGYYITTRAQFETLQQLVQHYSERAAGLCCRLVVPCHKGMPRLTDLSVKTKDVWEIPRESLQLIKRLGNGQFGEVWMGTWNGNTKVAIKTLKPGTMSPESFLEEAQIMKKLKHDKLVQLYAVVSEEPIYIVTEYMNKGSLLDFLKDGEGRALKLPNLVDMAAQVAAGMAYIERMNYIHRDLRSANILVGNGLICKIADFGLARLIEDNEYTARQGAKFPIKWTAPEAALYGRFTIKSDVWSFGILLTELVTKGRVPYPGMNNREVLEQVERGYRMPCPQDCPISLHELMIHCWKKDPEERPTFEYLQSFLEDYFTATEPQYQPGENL
Sequence of UniProt P54852 (P54852 whole entry, looked up): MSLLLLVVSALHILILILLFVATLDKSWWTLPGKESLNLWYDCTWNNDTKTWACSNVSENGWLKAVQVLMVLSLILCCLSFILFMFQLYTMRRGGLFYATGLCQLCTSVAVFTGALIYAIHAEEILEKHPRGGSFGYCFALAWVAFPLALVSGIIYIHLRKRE
Sequence of UniProt O95208 (O95208 whole entry, looked up): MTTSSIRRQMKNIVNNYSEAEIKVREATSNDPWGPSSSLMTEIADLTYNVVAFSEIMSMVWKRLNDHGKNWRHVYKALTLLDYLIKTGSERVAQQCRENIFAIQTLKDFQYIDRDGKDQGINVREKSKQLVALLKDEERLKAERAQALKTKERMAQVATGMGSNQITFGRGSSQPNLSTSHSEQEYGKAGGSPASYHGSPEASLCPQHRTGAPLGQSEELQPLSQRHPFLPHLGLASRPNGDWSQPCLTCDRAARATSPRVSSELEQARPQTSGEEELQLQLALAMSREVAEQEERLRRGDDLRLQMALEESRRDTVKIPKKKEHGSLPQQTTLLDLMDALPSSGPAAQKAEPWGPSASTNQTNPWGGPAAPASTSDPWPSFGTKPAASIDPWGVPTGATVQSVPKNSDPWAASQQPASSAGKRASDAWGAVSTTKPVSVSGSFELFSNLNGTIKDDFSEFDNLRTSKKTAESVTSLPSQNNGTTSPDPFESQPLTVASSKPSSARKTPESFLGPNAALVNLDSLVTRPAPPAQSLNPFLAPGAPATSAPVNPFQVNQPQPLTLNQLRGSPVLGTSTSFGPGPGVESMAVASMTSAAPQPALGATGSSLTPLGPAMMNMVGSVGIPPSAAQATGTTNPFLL
Sequence of UniProt O43768 (O43768 whole entry, looked up): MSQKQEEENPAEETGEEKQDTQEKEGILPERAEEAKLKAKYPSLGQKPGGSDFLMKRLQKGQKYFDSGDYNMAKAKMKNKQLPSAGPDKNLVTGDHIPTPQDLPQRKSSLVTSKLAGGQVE
Sequence of UniProt Q9NRY5 (Q9NRY5 whole entry, looked up): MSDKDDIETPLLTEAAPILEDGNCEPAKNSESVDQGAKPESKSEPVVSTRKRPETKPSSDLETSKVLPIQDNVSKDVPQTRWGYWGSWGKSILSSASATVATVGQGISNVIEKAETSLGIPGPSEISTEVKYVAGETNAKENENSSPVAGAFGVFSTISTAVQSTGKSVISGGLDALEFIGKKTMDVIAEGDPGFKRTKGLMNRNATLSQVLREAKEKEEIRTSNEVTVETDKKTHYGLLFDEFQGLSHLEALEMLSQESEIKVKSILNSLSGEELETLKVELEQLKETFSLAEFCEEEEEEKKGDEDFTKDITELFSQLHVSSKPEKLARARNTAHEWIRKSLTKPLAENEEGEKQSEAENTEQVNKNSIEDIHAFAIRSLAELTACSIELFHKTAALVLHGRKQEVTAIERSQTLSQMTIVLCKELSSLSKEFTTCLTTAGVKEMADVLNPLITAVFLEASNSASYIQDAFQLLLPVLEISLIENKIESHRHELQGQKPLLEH
Sequence of UniProt Q5VTE0 (Q5VTE0 whole entry, looked up): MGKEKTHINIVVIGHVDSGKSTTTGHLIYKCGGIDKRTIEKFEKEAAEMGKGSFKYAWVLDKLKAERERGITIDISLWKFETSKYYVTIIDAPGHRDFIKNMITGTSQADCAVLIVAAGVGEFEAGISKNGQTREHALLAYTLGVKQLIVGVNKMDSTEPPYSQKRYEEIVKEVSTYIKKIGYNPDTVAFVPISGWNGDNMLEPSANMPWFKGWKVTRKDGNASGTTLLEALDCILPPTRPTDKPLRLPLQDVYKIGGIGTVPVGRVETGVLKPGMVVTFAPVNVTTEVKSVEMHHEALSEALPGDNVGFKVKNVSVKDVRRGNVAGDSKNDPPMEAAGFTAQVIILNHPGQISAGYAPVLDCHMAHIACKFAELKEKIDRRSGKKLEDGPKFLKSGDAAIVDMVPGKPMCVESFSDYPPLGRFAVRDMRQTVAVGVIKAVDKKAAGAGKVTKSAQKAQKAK
Sequence of UniProt P23919 (P23919 whole entry, looked up): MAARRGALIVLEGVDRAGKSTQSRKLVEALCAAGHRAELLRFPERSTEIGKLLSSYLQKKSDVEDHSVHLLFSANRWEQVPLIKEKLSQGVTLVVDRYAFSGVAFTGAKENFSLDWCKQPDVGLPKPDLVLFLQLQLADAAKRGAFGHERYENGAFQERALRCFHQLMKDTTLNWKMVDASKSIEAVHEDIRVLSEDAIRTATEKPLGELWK
Sequence of UniProt O75477 (O75477 whole entry, looked up): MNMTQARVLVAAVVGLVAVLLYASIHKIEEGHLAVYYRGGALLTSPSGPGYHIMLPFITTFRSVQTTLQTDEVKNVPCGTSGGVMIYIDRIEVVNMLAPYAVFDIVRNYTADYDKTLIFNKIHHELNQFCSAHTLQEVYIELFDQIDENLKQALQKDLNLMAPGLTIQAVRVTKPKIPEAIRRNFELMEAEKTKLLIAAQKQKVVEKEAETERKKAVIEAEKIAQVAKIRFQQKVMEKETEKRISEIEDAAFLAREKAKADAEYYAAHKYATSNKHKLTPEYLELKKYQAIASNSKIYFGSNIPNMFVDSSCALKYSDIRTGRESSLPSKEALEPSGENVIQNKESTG
Sequence of UniProt Q6P4F2 (Q6P4F2 whole entry, looked up): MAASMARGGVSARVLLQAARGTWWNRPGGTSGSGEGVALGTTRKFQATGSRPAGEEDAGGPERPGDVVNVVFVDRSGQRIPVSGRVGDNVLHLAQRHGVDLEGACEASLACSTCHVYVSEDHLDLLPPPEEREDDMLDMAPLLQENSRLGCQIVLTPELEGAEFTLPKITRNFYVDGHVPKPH

Target | log2 fold change [1] | log2 fold change [2] | log2 fold change [3] | log2 fold change [4] | log2 fold change [5]
FAM53B (UniProt Q14153) | 0.044 | -0.039 | 0.055 | -0.088 | 0.022
FXR2 (UniProt P51116) | -0.021 | -0.011 | 0.032 | -0.014 | 0.054
FBXO38 (UniProt Q6PIJ6) | -0.007 | 0.094 | 0.007 | 0.068 | 0.013
EBP (UniProt Q15125) | -0.011 | -0.061 | 0.022 | 0.09 | -0.141
FDX2 (UniProt Q6P4F2) | -0.039 | 0.021 | -0.012 | 0.062 | -0.05
EXOC1 (UniProt Q9NV70) | -0.011 | 0.032 | 0.013 | 0.02 | 0.068
FLT4 (UniProt P35916) | 0.006 | -0.04 | -0.031 | 0.098 | -0.408
EAPP (UniProt Q56P03) | 0.008 | 0.048 | 0.137 | 0.029 | -0.079
ERCC4 (UniProt Q92889) | -0.038 | 0.036 | 0.043 | -0.008 | -0.305 (active)
EIF2AK1 (UniProt Q9BQI3) | 0.006 | -0.035 | -0.007 | -0.022 | -0.041
EDARADD (UniProt Q8WWZ3) | 0.074 | -0.088 | -0.032 | -0.037 | 0.064
FADS1, A0A0A0MR51 | 0.071 | -0.019 | -0.027 | -0.035 | 0.013
EED, A0A5F9ZI63 | 0.022 | -0.01 | 0.027 | -0.007 | -0.011
FYN (UniProt P06241) | -0.323 | -0.231 | -0.052 | 0.019 | -0.112
EEF1A1P5 (UniProt Q5VTE0) | 0.006 | 0.011 | 0.004 | -0.067 | -0.036
EIF2AK2 (UniProt P19525) | 0.01 | -0.002 | -0.027 | 0.216 | 0.03
FCHO1 (UniProt O14526) | -0.026 | 0.066 | -0.025 | 0.009 | 0.027
ERI1 (UniProt Q8IV48) | 0.071 | -0.061 | -0.022 | -0.015 | 0.056
ENSA isoform 3 (UniProt O43768) | 0.037 | -0.027 | -0.024 | -0.008 | 0.02
FAM120B (UniProt Q96EK7) | 0.034 | 0.059 | -0.004 | -0.016 | 0.035
EWSR1 isoform 5 (UniProt Q01844) | 0.047 | -0.024 | -0.012 | 0.053 | 0.002
FAM114A2 (UniProt Q9NRY5) | 0.073 | -0.002 | -0.027 | 0.019 | 0.035
ENY2 (UniProt Q9NPA8) | 0.033 | -0.001 | -0.162 | 0.117 | 0.386
EPN2 (UniProt O95208) | -0.012 | -0.017 | -0.02 | -0.084 | -0.161

Target | log2 fold change [1] | log2 fold change [2] | log2 fold change [3] | log2 fold change [4] | log2 fold change [5]
EMP3 (UniProt P54852) | 0.026 | -0.028 | -0.038 | -0.113 | -0.345
ECH1 (UniProt Q13011) | -0.059 | 0.008 | -0.006 | -0.026 | 0.012
ENO1, A0A2R8YEM5 | 0.026 | -0.096 | -0.048 | -0.028 | -0.21
EEF1A1, A0A087WVQ9 | -0.053 | 0.093 | -0.042 | -0.001 | 0.049
GGT7 (UniProt Q9UJ14) | -0.138 | 0.017 | 0.103 | -0.015 | -0.048
FREM2 (UniProt Q5SZK8) | 0 | 0.074 | 0.003 | -0.133 | -0.212
EHD2 (UniProt Q9NZN4) | -0.074 | -0.065 | 0.003 | -0.069 | 0.087
EEF1AKMT4 (UniProt P0DPD7) | -0.061 | 0.027 | -0.036 | 0.017 | -0.063
EPRS (UniProt P07814) | -0.005 | 0.002 | 0.003 | 0.043 | 0.016
ESPL1 (UniProt Q14674) | 0.016 | 0.129 | 0.251 | 0.136 | 0.077
ETHE1 (UniProt O95571) | 0.008 | 0.003 | 0.008 | 0.048 | -0.147
FIG4 (UniProt Q92562) | -0.107 | -0.108 | 0.037 | 0.039 | -0.037
EIF2D (UniProt P41214) | -0.007 | -0.012 | 0.044 | 0.003 | 0.049
ETFRF1 (UniProt Q6IPR1) | 0.021 | 0.058 | -0.031 | -0.02 | 0.066
EMC7 (UniProt Q9NPA0) | 0.01 | 0.02 | 0.024 | 0.005 | -0.141
GEMIN2 (UniProt O14893) | -0.009 | 0.01 | -0.023 | 0.015 | -0.043
DTYMK (UniProt P23919) | -0.041 | 0.014 | -0.029 | -0.096 | 0.098
ERLIN1 (UniProt O75477) | -0.03 | 0.039 | 0.02 | 0.029 | -0.033
FNBP1L (UniProt Q5T0N5) | -0.082 | -0.009 | 0.012 | -0.032 | 0.029
EIF2B4 isoform 2 (UniProt Q9UI10) | -0.026 | 0.04 | 0.037 | -0.007 | 0.042
FANCI (UniProt Q9NVI1) | -0.051 | -0.009 | 0.029 | 0.015 | 0.088
GAPVD1 isoform 6 (UniProt Q14C86) | -0.013 | 0.002 | 0.002 | -0.011 | 0.063
FIGNL1 (UniProt Q6PIW4) | -0.033 | 0.01 | 0.028 | 0.051 | 0.085
GEMIN5 (UniProt Q8TEQ6) | -0.015 | 0.025 | 0.016 | -0.002 | 0.036
